Results: PubChem BioAssay (NCATS)
Unmarked numbers belong to inactive results. Results filed as inconclusive are left out. The source made the active and inactive calls. Unless noted, the call rests on the fitted dose curve; in most records, active means well fitted curve in either direction with a large enough effect (not every such curve was filed as active); inconclusive means small, poorly fitted or top-dose-only effect, or another doubt; inactive means flat fitted curve, though single readings scatter.

What was measured:
[1] = AP1 Signaling Pathway (AID 357); details: ME-180 AP-1-bla reporter, EGF-induced, beta-lactamase ratio, 5 h; at 17.2 µM (top of the series) unless noted;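 further: ME-180 reporter cells stimulated with EGF at its EC50 level; on the % scale 0 is the no-effect control and ±100 the full control effect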
Summary of the method: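 Modulation of EGF-driven AP-1 transcription was assessed with a beta-lactamase reporter in ME-180 cells. Compound and EC50 EGF were co-incubated 5 hours at 37 °C before 2.5-hour CCF4 loading at room temperature and dual-emission reading.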

[2] = NFAT Signaling Pathway (AID 444); details: Jurkat NFAT-bla M1, carbachol, beta-lactamase ratio, 5 h; at 17.2 µM (top of the series) unless noted;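 further: carbachol stimulus at about its EC50 of 1 µM final; on the % scale 0 is the no-effect control and ±100 the full control effect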
Summary of the method: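 Read-out: CCF4 FRET ratio (460 nm/530 nm) after 1 h RT dye loading, used for %activity and AC50 from titration series. Cells: Jurkat NFAT-β-lactamase/M1 line, treated with compound plus 1 uM carbachol for 5 h, 37 °C.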

[3] = Stat Signaling Pathway (AID 446); details: ME-180 SIE beta-lactamase reporter, IL-6 stimulated, 5 h; at 17.2 µM (top of the series) unless noted;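 further: ME-180 cervical cancer cells given 40 pM IL-6 alongside compound; SIE-controlled beta-lactamase reporter measured as 460/530 nm FRET emission ratio; on the % scale 0 is the no-effect control and ±100 the full control effect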
Summary of the method: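 Reporter line: ME-180 cervical carcinoma, SIE-beta-lactamase. Treatment: compound with 40 pM IL-6, 5 hrs, 37 C, in low-serum OPTI-MEM with 10 mM HEPES pH 7.3. Detection: 460/530 nm fluorescence.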

[4] = target: Glucocorticoid receptor (Homo sapiens) (UniProt P04150); assay: GR-GFP Redistribution (AID 450;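 active means compounds whose dose series gives a full or clear partial fitted curve of increased nuclear translocation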; further: potency means the concentration at half of the fitted maximal effect)
Sequence of Glucocorticoid receptor (Homo sapiens) (P04150 whole entry, looked up): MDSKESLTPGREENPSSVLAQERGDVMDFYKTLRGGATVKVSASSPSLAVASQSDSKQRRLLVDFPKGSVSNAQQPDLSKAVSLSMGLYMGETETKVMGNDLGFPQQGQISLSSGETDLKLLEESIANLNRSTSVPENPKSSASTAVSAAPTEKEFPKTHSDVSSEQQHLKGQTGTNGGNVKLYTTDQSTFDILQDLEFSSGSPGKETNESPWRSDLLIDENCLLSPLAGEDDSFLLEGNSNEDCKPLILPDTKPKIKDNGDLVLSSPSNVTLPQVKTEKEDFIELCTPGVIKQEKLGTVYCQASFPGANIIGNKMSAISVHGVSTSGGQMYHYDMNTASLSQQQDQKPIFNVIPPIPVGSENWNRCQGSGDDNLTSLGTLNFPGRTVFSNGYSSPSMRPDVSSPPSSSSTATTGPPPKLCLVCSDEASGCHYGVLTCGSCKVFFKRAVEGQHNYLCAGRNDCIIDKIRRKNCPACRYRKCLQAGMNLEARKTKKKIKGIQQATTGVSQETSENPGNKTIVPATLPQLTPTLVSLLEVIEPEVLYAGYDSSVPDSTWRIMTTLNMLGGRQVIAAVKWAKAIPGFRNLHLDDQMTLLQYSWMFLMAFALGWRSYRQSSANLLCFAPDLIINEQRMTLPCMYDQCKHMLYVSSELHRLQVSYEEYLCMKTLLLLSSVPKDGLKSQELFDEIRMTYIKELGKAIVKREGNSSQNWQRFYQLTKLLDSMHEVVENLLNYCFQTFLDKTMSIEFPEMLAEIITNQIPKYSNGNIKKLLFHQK

| Structure (SMILES) | activity change, negative = inhibition [1] | activity change, negative = inhibition [2] | activity, negative = inhibition [3] | Potency [4] |
| --- | --- | --- | --- | --- |
| O=C(CC(c1ccc(F)cc1)c1ccco1)N1CCCC1 (centres undefined) | -6.27% | -22.2% | -1.51% | > 20.6 µM |
| O=C(c1ccco1)N1CCN(CCOCCOc2cccc3ccccc23)CC1 | 1.08% | -2.55% | -10% | > 20.6 µM |
| CCCC(=O)N1CCN(c2nc(CC(C)C)c3c(c2C#N)CCC3)CC1 | -11.7% | -18.4% | -1.27% | > 20.6 µM |
| CCOC(=O)CCNc1n[nH]c(=O)[nH]c1=O | 7.71% | 7.29% | -2.32% | > 20.6 µM |
| C[C@@H]1C[C@H](Nc2ccccc2)c2ccccc2N1C(=O)c1cccnc1 | 5.62% | -3.58% | -2.73% | > 20.6 µM |
| O=C(NC1CCS(=O)(=O)C1)N1CCCCC1 (centres undefined) | -10.9% | -4.07% | 9% | > 20.6 µM |
| CC1(C)Cc2c(C#N)c(N3CCOCC3)nc(Cc3ccccc3)c2CO1 | -20.2% | -28.9% | -7.6% | > 20.6 µM |
| O=C(c1ccccc1)n1c(=S)nc2ccccn21 | 4.19% | -14% | -3.1% | > 20.6 µM |
| C[n+]1cccc(CNC(=O)/C=N/O)c1 | -0.78% | 2.4% | 7.83% | > 20.6 µM |
| C=C(C)CN1CCN(c2c(CCC#N)c(C)c(C#N)c3nc4ccccc4n23)CC1 | 6.83% | 20% | 9.9% | > 20.6 µM |
| Cc1cc(=O)n2[nH]c(N3C(=O)CCC3=O)nc2n1 | 5.03% | -4.69% | 11.6% | > 20.6 µM |
| CSc1nc(N)nc(SCC(=O)OC(C)C)c1C#N | -15.6% | 6.28% | -5.26% | > 20.6 µM |
| C=CCOc1nc2c(c(=O)n(C)c(=O)n2C)n1Cc1ccc(Cl)cc1Cl | 4.26% | -9.88% | -16.6% | > 20.6 µM |
| C=CCn1c(SCc2c(F)c(F)c(F)c(F)c2F)nc(O)cc1=O | 4.5% | 25.9% | -10.5% | > 20.6 µM |
| CCCCOC(=O)c1ccc(NC(=O)CSc2nncn2C)cc1 | 6.24% | 4.69% | 4.52% | > 20.6 µM |
| Cc1ccccc1N1C(=O)C2ON(c3ccccc3)C(c3cccnc3)C2C1=O (centres undefined) | -2.7% | -0.971% | -4.14% | > 20.6 µM |
| Cc1occc1C(=O)OCC(=O)Nc1ccc(F)cc1 | 17.4% | 1.22% | -3.3% | > 20.6 µM |
| C=CCn1c(-c2ccccc2)n[nH]c1=S | 6.97% | -4.63% | 3.46% | > 20.6 µM |
| CCSc1nnc(N(CCC(=O)O)CCC(=O)O)s1 | 2.21% | 5.3% | -4.16% | > 20.6 µM |
| CC(=O)NC1(C(F)(F)F)C(=O)Nc2c1c(=O)n(C)c(=O)n2C (centres undefined) | 21.1% | 7.97% | 0.854% | > 20.6 µM |
| CCn1cc(/C=N/O)c(C)n1 | -0.439% | -4.37% | 14% | > 20.6 µM |
| CCCCc1nc(N2CCOCC2)c(C#N)c2c1CCCC2 | -10.8% | -27.2% | -8.28% | > 20.6 µM |
| O=C(Nc1ccccc1)c1cc(N2CCOCC2)nc2ccccc12 | 2.4% | 13.1% | 1.13% | > 20.6 µM |
| Cc1cc(C)c(C#N)c(SCC(=O)NC2CC2)n1 | 5.34% | -3.32% | 8.05% | > 20.6 µM |
| Cc1cc(C)n(CC(=O)n2c3c(c4ccccc42)CCCC3)n1 | 5.13% | 0.496% | 9.09% | > 20.6 µM |
| COC(=O)c1ccc(C2/C(=C(/O)c3ccc(OC)cc3)C(=O)C(=O)N2c2cc(C)on2)cc1 (centres undefined) | -14% | -13.5% | -20.1% | > 20.6 µM |

| Structure (SMILES) | activity change, negative = inhibition [1] | activity change, negative = inhibition [2] | activity, negative = inhibition [3] | Potency [4] |
| --- | --- | --- | --- | --- |
| O/N=C1\CCc2cc(Cl)ccc21 | -7.29% | -1.82% | 6.47% | > 20.6 µM |
| COc1ccccc1N(O)C1CC(=O)N(c2ccc(Br)cc2)C1=O (centres undefined) | -7.13% | -6.72% | -0.749% | > 20.6 µM |
| CCCc1nc2n[nH]c(N)c2c2c1COC(C)(C)C2 | 2.75% | -0.018% | 2.38% | > 20.6 µM |
| COc1ccc(/C(O)=C2/C(=O)C(=O)N(CCN(C)C)C2c2ccccn2)cc1OC (centres undefined) | 4.92% | -3.03% | -3.63% | > 20.6 µM |
| CC(=O)C1=C(O)C(=O)N(c2ccc(S(N)(=O)=O)cc2)C1c1ccccc1F (centres undefined) | -4.17% | 5.76% | -0.593% | > 20.6 µM |
| COC(=O)C(NC(=O)c1ccco1)(Nc1ccc(Br)cn1)C(F)(F)F (centres undefined) | -10.6% | -10.8% | -13% | > 20.6 µM |
| Cc1occc(=O)c1OC(=O)Nc1ccccc1 | 9.9% | 1.25% | 7.55% | > 20.6 µM |
| CCC(NC(=O)Nc1ccc(O)cc1)(C(F)(F)F)C(F)(F)F | -8.11% | 8.99% | -7.48% | > 20.6 µM |
| CCCCn1c2nc3ccccc3nc2c2c(=O)n(CC(C)C)cnc21 | -1.88% | -20.4% | -6.11% | > 20.6 µM |
| N=c1ncn(CC(O)CN2CCOCC2)c2nc(N3CCOCC3)[nH]c12 (centres undefined) | 6.34% | -3.22% | 13.6% | > 20.6 µM |
| Cc1ccc(-n2ncc3c(N4CCCC4)ncnc32)c(C)c1 | -15% | 22.5% | -1.13% | > 20.6 µM |
| Cn1c(=O)n(CCC(=O)O)c2ccccc21 | 11.6% | 2% | 2.26% | > 20.6 µM |
| C=CCOC(=O)C1=C(C)OC(N)=C(C#N)C1c1ccoc1 (centres undefined) | 21.2% | -14.1% | -0.879% | > 20.6 µM |
| CCCCOc1ccc(C(=O)Nc2ccc(N3CCN(C(C)=O)CC3)cc2)cc1 | -6.71% | 11.1% | -7.6% | > 20.6 µM |
| C=CCNc1nc(-c2ccc(O)c(C(N)=O)c2)cs1 | -14.5% | 25.2% | -12.3% | > 20.6 µM |
| COc1cc(C2C(C#N)=C(N)Oc3cc(C)n(Cc4ccccn4)c(=O)c32)cc2c1OCO2 (centres undefined) | -7.44% | -12.8% | -4.06% | > 20.6 µM |
| CCN(CC)CCOC(=O)C1(c2ccc(OC)c(OC)c2)CCCC1 | 10.4% | -82.2% (active) | 11% | > 20.6 µM |
| Cn1c(=O)c2c3c(sc2n2c(SCC(=O)c4ccccc4)nnc12)COC(C)(C)C3 | 5.44% | -28.1% | 4.51% | > 20.6 µM |
| O=C1OC(Nc2ccc(Br)cn2)c2ccccc21 (centres undefined) | 12.2% | 16.3% | 3.14% | > 20.6 µM |
| COc1ccc(/C(O)=C2/C(=O)C(=O)N(c3nc(C)c(C)s3)C2c2ccco2)cc1 (centres undefined) | -13.8% | 21.3% | -14.6% | > 20.6 µM |
| CCOc1ccc(-c2nc(C#N)c(N3CCN(CC)CC3)o2)cc1 | -12.4% | 21% | 19.7% | > 20.6 µM |
| CCOC(=O)Cc1nnc(Nc2cccc(O)c2)c2ccccc12 | -12.7% | -6.58% | -17.1% | > 20.6 µM |
| Cc1nc(NCc2ccccc2)c(C(N)=O)c2c1COC(C)(C)C2 | 1.8% | 9.09% | 6.9% | > 20.6 µM |
| CCCc1nnc(SCc2ccc(OCC)cc2)n1N | 4.67% | 7.42% | 10.4% | > 20.6 µM |
| Cn1c(SCC(=O)N2CCOCC2)nnc1-c1ccc(Cl)cc1Cl | -13.7% | -5.6% | 5.04% | > 20.6 µM |
